Measured values taken from PubChem BioAssay AID1619 (SRMLSC, 2009).
Out of some 220,000 compounds screened, about 830 (0.38%) were called active.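 Rule for the calls: active = compound inhibiting the enzyme by more than half at any dose during confirmatory dose-response retesting; inconclusive = strong single-dose inhibitors picked by rank but not retested; inactive = the rest.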 Not all results are given here. Measured potencies and affinities stand elsewhere.

The compounds below were run against Leucine aminopeptidase (Plasmodium falciparum (isolate 3D7)) (UniProt Q8IL11) (assay: P. falciparum M17LAP inhibitors, primary screen, biochemical, fluorogenic H-Leu-NHMec substrate, 1536-well (AID 1619;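 note: plate controls were full reaction with DMSO carrier for no effect and no enzyme background for full effect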)). Conditions: recombinant M17LAP, H-Leu-NHMec fluorogenic kinetic assay; at 30 µM; hits give high values.
Leucine aminopeptidase (Plasmodium falciparum (isolate 3D7)), sequence (Q8IL11 whole entry, looked up): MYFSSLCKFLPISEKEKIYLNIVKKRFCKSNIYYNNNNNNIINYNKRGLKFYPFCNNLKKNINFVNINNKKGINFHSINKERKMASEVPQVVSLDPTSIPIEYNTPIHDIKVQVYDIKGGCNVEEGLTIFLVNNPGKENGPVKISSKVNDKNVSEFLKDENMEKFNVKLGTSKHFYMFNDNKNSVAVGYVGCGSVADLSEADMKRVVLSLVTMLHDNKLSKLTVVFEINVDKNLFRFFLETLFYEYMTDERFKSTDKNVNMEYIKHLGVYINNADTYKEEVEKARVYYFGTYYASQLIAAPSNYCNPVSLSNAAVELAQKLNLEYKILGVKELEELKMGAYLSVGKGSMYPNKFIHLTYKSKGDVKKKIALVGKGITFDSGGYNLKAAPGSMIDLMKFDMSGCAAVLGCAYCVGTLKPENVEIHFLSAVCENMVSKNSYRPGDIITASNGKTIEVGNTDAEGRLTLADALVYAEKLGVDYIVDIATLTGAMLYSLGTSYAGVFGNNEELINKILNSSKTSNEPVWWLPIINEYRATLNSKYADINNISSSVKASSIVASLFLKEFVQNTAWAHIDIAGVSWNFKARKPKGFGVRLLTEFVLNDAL

inhibition, inactive:
CCOc1ccc(OCC)c(NC(=O)C2CCCN(S(=O)(=O)c3c(C)noc3C)C2)c1 (stereo not drawn) 3.89%
COc1ccc(OC)c(N/C=C2/CCCCC2=O)c1 5.47%
NC(=O)COc1ncn(-c2ccccc2)n1 1.05%
CC(=O)COc1ncn(-c2ccccc2)n1 42.4%
CCCCC(=O)Nc1nnc(-c2ccc(OC)cc2)s1 4.4%
O=C(CN1C(=O)NC2(CCCC2)C1=O)OCc1cc(=O)n2cc(Br)ccc2n1 -0.9%
O=C1CCCCN1CCc1c[nH]c2ccccc12 15.4%
COc1ccc(N2CCN(c3n[nH]c(N)n3)CC2)cc1 0.79%
COc1ccc(-n2nc3c(N)n[nH]c3cc2=O)cc1 -0.44%
O=C(CC12CC3CC(CC(C3)C1)C2)NC(=S)NCc1ccccc1 -4.21%
Cc1cccnc1CN1CCN(C(=O)c2cc(COc3ccc4ncccc4c3)on2)CC1 0.97%
Cc1ccccc1NC(=O)c1cnc2ccccn2c1=O 2.31%
O=C(Nc1cccc(C(F)(F)F)c1)c1cccnc1 -1.75%
Cn1ncc(N)c1C(=O)Nc1cccc(C(F)(F)F)c1 1.2%
CSc1nc2nc3c(cc2c(=O)n1-c1ccc(C)cc1)COC(C)(C)C3 3.67%
CCc1ccc(CN(C)C(=O)CCc2nnc(Cc3cccc(C)c3)o2)nc1 -6.64%
Cc1cccc(C)c1NC(=O)CSCC(=O)O 4.91%
Cc1cccc(C)c1NC(=O)CSCCO 0.75%
CCOC(=O)CSc1nc(-c2ccccc2)nc2ccc(C)cc12 2.78%
CC1CN(c2nc(-c3ccccc3)nc3ccccc23)CC(C)O1 (stereo not drawn) 4.44%
Cc1ccc(/C=c2\sc3nc(-c4cccs4)nn3c2=O)o1 79.6%
CCN(CC)c1ccc(/C=c2\sc3nnc(-c4ccccc4Cl)n3c2=O)cc1 1.48%
CCN(CC)c1ccc(/C=c2/sc3nnc(-c4ccccc4C)n3c2=O)cc1 9.78%
Cc1ccc(/C=c2\sc3nc(-c4ccco4)nn3c2=O)o1 42.2%
CCc1ccc(NC(=O)C(C)Nc2ccc(S(=O)(=O)NC(C)=O)cc2)cc1 (stereo not drawn) 3.98%
O=[N+]([O-])c1cccc(-c2nnn(C34CC5CC(CC(C5)C3)C4)n2)c1 -10.4%
COc1ccc(N(CC(=O)Nc2ccc3c(c2)OCO3)S(=O)(=O)c2ccc(C)cc2)cc1OC -12.9%
COc1ccc2c(c1OC)C(=O)OC2CC(=O)c1ccc(O)cc1 (stereo not drawn) 14.4%
COc1ccc(C(=O)CC2OC(=O)c3c2ccc(OC)c3OC)cc1 (stereo not drawn) 9.31%
CC(C)n1cc(/C=C2\NC(=O)N(c3cccc(Cl)c3)C2=O)c2ccccc21 -7.4%
O=C(O)Cn1cc(/C=C2\SC(=O)N(c3ccccc3)C2=O)c2ccccc21 15%
CCOc1ccc(Nc2cc(=O)oc3ccccc23)cc1 4.7%
Cc1cccc(N2CCN(S(=O)(=O)c3ccc4c(c3)CCN4C(=O)CCC(=O)O)CC2C)c1 (stereo not drawn) -2.93%
CCN(CC)C(=O)CSc1nnnn1-c1ccc(F)c(Cl)c1 -1.03%
CNC(=S)Nc1ccc(C)cc1 3.68%
Cc1ccc(NC(N)=S)cc1 18.7%
O=C(CN1C(=O)C2C3C=CC(C3)C2C1=O)Nc1ccc2nccnc2c1 (stereo not drawn) 1.82%
Cc1cc(C=C2C(=O)c3ccccc3C2=O)c(C)n1-c1ccc(C(=O)O)cc1 18.3%
Cc1cc(C=C2C(=O)c3ccccc3C2=O)c(C)n1-c1ccccc1 -3.81%
Cn1c(=O)cc(OCCCC(=O)NCCC2=CCCCC2)c2ccccc21 -10.7%
C=CCn1cccc(C(=O)Nc2ccc(OC)cc2OC)c1=O 21.4%
CCOC(=O)COc1cccc2c(=O)n(CC(=O)N3CCC(C)CC3)ccc12 3.95%
COC(=O)COc1cccc2c(=O)n(CC(=O)N3CCC(C)CC3)ccc12 -7.98%
COC(=O)COc1cccc2c(=O)n(CC(=O)N3CCCCC3)ccc12 12.9%
COc1cccc2c(=O)n(CC(=O)N3CCCCC3)ccc12 33.4%
COc1ccccc1/C=C(\NC(=O)c1ccc(OC)c(OC)c1)C(=O)Nc1cccc([N+](=O)[O-])c1 -33.9%
Cc1ccc(-c2cc(C(=O)NCc3ccco3)no2)cc1 -5.12%
COc1cc(SC)ccc1C(=O)NCCN1CCOCC1 -0.03%
O=C(c1cccc(NS(=O)(=O)c2cccc(F)c2)c1)N1CCN(c2ccccc2)CC1 -9.4%
Cn1c(SCC(=O)Nc2ccc(N3CCOCC3)cc2)nnc1-c1ccccc1 -0.5%
COc1ccc(/C=N/N=C2\SC(CC(=O)O)C(=O)N2c2ccccc2)cc1 (stereo not drawn) 33.9%
COc1ccc(/C=N\N=C2/SC(CC(=O)O)C(=O)N2c2ccc(O)cc2)cc1 (stereo not drawn) 45.6%
Cc1ccc2cc(C)c3nnc(SCC(=O)N4CCCc5ccccc54)n3c2c1C 1.13%
Cc1cc(C(=O)CN2C(=O)NC3(CCCc4ccccc43)C2=O)c(C)n1Cc1ccccc1 (stereo not drawn) 7.63%
CCOc1ccccc1NC(=O)NC1(C(=O)N2CCN3CCCC3C2)CCCCC1 (stereo not drawn) 20.5%
CCn1c(SCC(=O)O)nnc1-c1ccccc1 -5.68%
O=C(CSc1nc2ccccc2n1CCc1ccccc1)c1ccc(O)c(O)c1 -0.72%
CCn1c(SCC(=O)OC)nnc1-c1ccc(C)cc1 3.28%
Cc1cc(SCC(=O)c2ccc(O)c(O)c2)nc2ccccc12 36.2%
Cn1cnnc1SCC(=O)c1ccc(O)c(O)c1 38.8%
Cc1cc(SCC(=O)c2ccc(O)c(O)c2)n2nc(C)c(-c3ccccc3)c2n1 16.1%
CCn1c(SCC(=O)c2ccccc2)nnc1-c1cccnc1 14.5%
CCn1c(SCC(=O)c2ccc(C)cc2)nnc1-c1ccncc1 3.05%
